AHR act – activators of human aryl hydrocarbon receptor. AHR-responsive luciferase reporter cells, luminescence. activation, % at 5 µM. 320,000 tested, 2.5% active; in the data active = activation above about 47%;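 also: 0% = vehicle wells and 100% = reference agonist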
ssDAF-12 act – S. stercoralis DAF-12 activation, primary screen; 370,000 tested, 1% active; HEK293 ssDAF-12/GRIP1 lit1-tk-luc reporter, luminescence; % of 3 µM dafachronic acid response; activation, % at 6.8 µM;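 active = activation above the mean over all tested compounds plus 3 SD, cut at about 0.9% in these data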;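 also: 0% = DMSO-only wells and 100% = 3 µM delta7-dafachronic acid wells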
hgDAF-12 ag – hgDAF-12 agonism, primary luciferase screen. HEK293 GAL4-hgDAF12 UAS-luciferase reporter, agonist luminescence; normalized to butyrate control. 370,000 tested, 1.8% active. activation, % at 6.8 µM;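 active = activation above a cutoff set at the mean of all screened compounds plus 3 SD, cut at about 10% in these data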;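 also: 0% = DMSO wells and 100% = sodium butyrate wells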
DAX1 inh-1 – DAX1 (NR0B1) inhibition, primary screen; HEK293T StAR-luciferase reporter, SF-1/DAX-1 repression relief; 370,000 tested, 1.1% active; AID 652010; inhibition, % at 6.8 µM;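 active = inhibition above the mean over all tested compounds plus 3 SD, cut at about 3.6% in these data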;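 also: 0% = DAX-1 cells with DMSO and 100% = cells lacking DAX-1 with DMSO; higher inhibition means more luminescence from relief of DAX-1 repression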
DAX1 inh-2 – NR0B1 (DAX1) inhibition; HEK293 Gal4-DAX1 luciferase reporter, luminescence; inhibition, % at 6.75 µM; 340,000 tested, 0.99% active;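 active = inhibition above the mean over all tested compounds plus 3 SD, cut at about 4.2% in these data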;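 also: 0% = DAX1-transfected cells with DMSO and 100% = empty-vector control cells with DMSO; inhibition shows as a rise in luminescence from relieved DAX1 repression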
Target sequence (P51843 207-470 limits assumed): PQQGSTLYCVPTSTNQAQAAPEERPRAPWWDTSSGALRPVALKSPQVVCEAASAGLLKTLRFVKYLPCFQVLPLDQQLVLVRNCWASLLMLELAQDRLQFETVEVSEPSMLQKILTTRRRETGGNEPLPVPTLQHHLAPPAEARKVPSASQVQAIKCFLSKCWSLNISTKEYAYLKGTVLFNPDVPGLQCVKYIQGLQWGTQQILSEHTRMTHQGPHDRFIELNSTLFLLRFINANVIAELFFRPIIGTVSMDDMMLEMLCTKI
hcDAF-12 act – H. contortus DAF-12 activation, primary screen | HEK293 hcDAF-12 lit1-tk-luc reporter, luminescence; 0% DMSO, 100% Δ7-dafachronic acid | activation, % at 6.8 µM | 370,000 tested, 1.4% active | AID 652067;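 active = activation above the mean of all tested compounds plus 3 SD, cut at about 5.5% in these data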;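 also: 100% = response to 3 µM Δ7-dafachronic acid high control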
LXRb hcDAF ctr – counter-screen for hcDAF-12 agonists: agonists of human LXR-beta | AID 743027 | 3,400 tested, under 10 active | HEK293 Gal4-LXR tk-luc reporter, luminescence, 24 h; normalized: DMSO 0%, positive control 100% | shares compounds with hcDAF-12 act | activation, % at 6.8 µM;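 active = mean percent activation of the reporter above a cutoff set as the average over tested compounds plus their standard deviation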
hcDAF12 conf – confirmation of H. contortus DAF-12 agonists. shares compounds with hcDAF-12 act. HEK293 hcDAF-12 lit1-tk-luc reporter, luminescence; % of Δ7-dafachronic acid response. activation, % at 6.8 µM. 3,400 tested, 61% active;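 active = mean activation across triplicate tests above the threshold derived from the earlier primary screen, cut at about 5.5% in these data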;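 also: 0% = DMSO only wells and 100% = 3 µM Δ7-dafachronic acid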
* = called active by the depositor. The list is not random: actives were taken first. Their share in the collection is about 5.7%.

`COc1cc(NC(=O)c2ccccc2-c2ccccc2)cc(OC)c1OC` gave AHR act 2.
CCOC(=O)C(=O)N1CCN(CC)CC1 was read as AHR act 1, ssDAF-12 act -1, hgDAF-12 ag -1, DAX1 inh-1 0, DAX1 inh-2 0 and hcDAF-12 act 0.
`CCCCC(=O)N(C)c1c(C)nc2ccc(C(=O)NCCOc3ccc(OC)cc3)cn12` gave ssDAF-12 act -1, hgDAF-12 ag 4, DAX1 inh-1 -1 and hcDAF-12 act 1.
`COC(=O)c1ccc2nc(NC(=O)COC(=O)CSc3nc(C)cc(C)n3)sc2c1` gave AHR act 18, ssDAF-12 act 0, hgDAF-12 ag 5, DAX1 inh-1 1, DAX1 inh-2 1, hcDAF-12 act 11*, LXRb hcDAF ctr 0 and hcDAF12 conf 5.9*.
`Cc1cc(/C(N)=N/OC(=O)c2cccc(Cl)c2)no1` gave AHR act 38, ssDAF-12 act 1.5*, hgDAF-12 ag 6, DAX1 inh-1 1, hcDAF-12 act 7.1*, LXRb hcDAF ctr 0 and hcDAF12 conf 2.
Screening Cc1c(C(=O)NCc2ccccc2)oc2c1C(=O)CCC2 returned AHR act 1, ssDAF-12 act -1, hgDAF-12 ag 2, DAX1 inh-1 0, DAX1 inh-2 0 and hcDAF-12 act -1.
Screening CCC(=O)N1CCN(c2cc(N3CCCC3)c(F)cc2[N+](=O)[O-])CC1 returned AHR act 4, ssDAF-12 act -2, hgDAF-12 ag -1, DAX1 inh-1 -1, DAX1 inh-2 1 and hcDAF-12 act -1.
For COc1cccc(/C=C2/SC(=S)N(CC(=O)NNC(=O)c3ccccc3OC)C2=O)c1 the results were AHR act 19, ssDAF-12 act 0, hgDAF-12 ag 2, DAX1 inh-1 0, DAX1 inh-2 0, hcDAF-12 act 8.5*, LXRb hcDAF ctr 0 and hcDAF12 conf 5.
For CCC(=O)Oc1ccc(-c2cnc3ccccc3n2)cc1 the results were AHR act 0, ssDAF-12 act 1, hgDAF-12 ag 11*, DAX1 inh-1 3, DAX1 inh-2 1, hcDAF-12 act 7.1*, LXRb hcDAF ctr 2 and hcDAF12 conf 10*.
COc1ccc(-c2nnc(SCC(=O)Nc3ccc4cn[nH]c4c3)n2Cc2ccco2)cc1 was read as ssDAF-12 act 1, hgDAF-12 ag 4, DAX1 inh-1 -2, hcDAF-12 act 7.4*, LXRb hcDAF ctr 0 and hcDAF12 conf 5.
CCOc1ccc2nc(SCC(=O)Nc3ccc4c(c3)OCCO4)[nH]c2c1 was read as AHR act 27, ssDAF-12 act -1, hgDAF-12 ag 3, DAX1 inh-1 0, DAX1 inh-2 0, hcDAF-12 act 7.3*, LXRb hcDAF ctr 0 and hcDAF12 conf 1.
Screening CCN1CCN(Cc2ccc(NC(=O)c3ccc(C)c(NC(=O)N4CCNC4=O)c3)cc2C(F)(F)F)CC1 returned AHR act 0, ssDAF-12 act -1, hgDAF-12 ag 1, DAX1 inh-1 1, DAX1 inh-2 1 and hcDAF-12 act -2.
`Cc1ccc(C(=O)NC(=S)c2c(C)cc3ccccn23)cc1` gave ssDAF-12 act 4.1*, hgDAF-12 ag 12*, DAX1 inh-1 2, DAX1 inh-2 4, hcDAF-12 act 7.5*, LXRb hcDAF ctr 0 and hcDAF12 conf 8.5*.
Cc1ccccc1-c1cn(-c2ccccc2)c(=S)[nH]1 was read as AHR act 20, ssDAF-12 act -1, hgDAF-12 ag 2, DAX1 inh-1 -1, DAX1 inh-2 -1 and hcDAF-12 act 0.
Screening O=C(/C=C/Nc1cccc(F)c1)c1ccco1 returned AHR act 16, ssDAF-12 act 1.4*, hgDAF-12 ag 12*, DAX1 inh-1 3, DAX1 inh-2 3, hcDAF-12 act 8.8*, LXRb hcDAF ctr 1 and hcDAF12 conf 8.1*.
`Cc1ccc(-c2nc3cc(Cl)ccc3o2)cc1` gave AHR act 15, ssDAF-12 act 0.9*, hgDAF-12 ag 8, DAX1 inh-1 3, DAX1 inh-2 4, hcDAF-12 act 8.2*, LXRb hcDAF ctr 2 and hcDAF12 conf 16*.
For Cc1ccc(S(=O)(=O)N2CCN(C(=O)c3ccc4ccccc4n3)CC2)c(C)c1 the results were AHR act 26, ssDAF-12 act 1, hgDAF-12 ag 11*, DAX1 inh-1 3, DAX1 inh-2 1, hcDAF-12 act 7.2*, LXRb hcDAF ctr 0 and hcDAF12 conf 8.4*.
For Cc1cc(NC(=O)CSc2c(C)[nH]c3ccccc23)no1 the results were AHR act 7, ssDAF-12 act 1.1*, hgDAF-12 ag 4, DAX1 inh-1 1, DAX1 inh-2 2, hcDAF-12 act 6.8*, LXRb hcDAF ctr 0 and hcDAF12 conf 1.
CN(Cc1cccnc1)C(=O)c1ccc2nc(Cc3ccccc3F)oc2c1 was read as AHR act 18, ssDAF-12 act -1, hgDAF-12 ag 4, DAX1 inh-1 1, DAX1 inh-2 0 and hcDAF-12 act 1.
O=C(Nc1ncccn1)c1cccc(F)c1 was read as AHR act 1, ssDAF-12 act 0, hgDAF-12 ag 8, DAX1 inh-1 0, DAX1 inh-2 -1, hcDAF-12 act 7.0*, LXRb hcDAF ctr 0 and hcDAF12 conf 1.
Oc1[nH]c2ccccc2c1/C=N/N1CCCCC1 was read as AHR act 35, ssDAF-12 act 0, hgDAF-12 ag 3, DAX1 inh-1 1, DAX1 inh-2 0, hcDAF-12 act 14*, LXRb hcDAF ctr 0 and hcDAF12 conf 4.
CC(=O)N1CC=C2C(C#N)=C(N)C(C#N)(C#N)[C@H](c3ccoc3)[C@H]2C1 was read as AHR act 4, ssDAF-12 act -1, hgDAF-12 ag 2, DAX1 inh-1 0, DAX1 inh-2 0 and hcDAF-12 act 0.
O=C(Cn1nc(C(=O)O)c2ccccc2c1=O)c1c[nH]c2ccccc12 was read as AHR act 15, ssDAF-12 act 1, hgDAF-12 ag 3, DAX1 inh-1 0, DAX1 inh-2 -1, hcDAF-12 act 7.3*, LXRb hcDAF ctr 0 and hcDAF12 conf 4.

Assay outcomes deposited in PubChem BioAssay by The Scripps Research Institute Molecular Screening Center.
